From PubChem
RE007 growth inh: qHTS Assay for Inhibitors of the HIV-1 protein Vpr. AID 651644, 2012. Potency, µM (doses to about 92.2 µM), for inactives: at the highest dose activity change, negative = less growth, usual class: inhibitors. 360,000 tested, 0.21% active. S. pombe RE007 Vpr strain, BacTiter-Glo ATP luminescence, 24 h; active = well fitted falling curve with a large enough effect; inconclusive = small, poorly fitted or top-dose-only effect; inactive = no such curve, though single readings can be large or run the other way; note: nearly all actives have a fitted effect of over 50% in size
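Fission yeast strain RE007, carrying one chromosomally integrated HIV-1 vpr copy, was seeded at OD 0.01 in PMG+AL medium with 23 nL pinned compound. After 24 h at 30 °C and 99% humidity, viability was read by BacTiter-Glo luminescence.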
AmpC inh no detg: qHTS Inhibitors of AmpC Beta-Lactamase (assay without detergent); 330,000 tested, 0.52% active; Potency, µM (series often up to 57.1 µM), inactives show at the highest dose activity change, negative = inhibition, actives largely listed as inhibitors; AmpC nitrocefin hydrolysis, absorbance 480 nm, 0.0001% Triton;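 note: plate controls were no compound for no effect and no enzyme for full effect; nearly all actives have a fitted effect of over 20% in size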
Target sequence (P00811 whole entry, looked up): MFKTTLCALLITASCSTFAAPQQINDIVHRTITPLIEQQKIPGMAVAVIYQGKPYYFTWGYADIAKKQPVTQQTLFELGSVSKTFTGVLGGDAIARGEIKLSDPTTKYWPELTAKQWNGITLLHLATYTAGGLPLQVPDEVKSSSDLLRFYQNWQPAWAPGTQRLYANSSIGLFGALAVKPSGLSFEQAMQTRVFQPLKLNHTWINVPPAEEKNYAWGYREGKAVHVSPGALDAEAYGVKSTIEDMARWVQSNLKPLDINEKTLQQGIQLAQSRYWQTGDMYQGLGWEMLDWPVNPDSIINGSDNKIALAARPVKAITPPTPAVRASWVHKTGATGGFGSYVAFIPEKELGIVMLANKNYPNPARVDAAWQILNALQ
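AmpC (5.3 nM in the dispensed reagent) in 20 mM phosphate pH 7.0 with 0.01% (detergent screen) or 0.0001% Triton X-100 was preincubated with compounds for 15 min at room temperature. Nitrocefin was then added from an 800 uM solution, and hydrolysis was followed at 480 nm.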
AmpC inh detg: qHTS Inhibitors of AmpC Beta-Lactamase (assay with detergent); P00811; AmpC hydrolysis of nitrocefin, absorbance 480 nm, 0.01% Triton; Potency, µM (titrated, usually from 114 µM), for the others: top-dose activity change, negative = inhibition, hits mostly inhibitors; 370,000 tested, 0.041% active;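 note: 0% = no-compound wells and -100% = no-enzyme wells; nearly all actives have a fitted effect of over 25% in size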
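AmpC (5.3 nM in the dispensed reagent) in 20 mM phosphate pH 7.0 with 0.01% (detergent screen) or 0.0001% Triton X-100 was preincubated with compounds for 15 min at room temperature. Nitrocefin was then added from an 800 uM solution, and hydrolysis was followed at 480 nm.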
AMA1 RON2 block: qHTS for Inhibitors of AMA1-RON; Towards Development of Antimalarial Drug Lead: Primary Screen; AlphaScreen AMA1-biotinylated RON2 peptide binding; 360,000 tested, 0.2% active; Plasmodium falciparum AMA1 (3D7) - RON2 peptide interaction; Potency, µM (top dose mostly 58.2 µM), inactives show at the highest dose activity change, negative = inhibition, hits mostly inhibitors;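 note: 0% = vehicle wells and -100% = peptide control; nearly all actives have a fitted effect of over 45% in size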
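AMA1 (3D7) with his tag at 25 nM final met compounds first, then biotinylated RON2 peptide at 25 nM; detection used donor plus acceptor beads, 10 µg/mL apiece, read by AlphaScreen after 30 min at room temperature.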
Active calls of the source: *. In the library only some 0.79% were active in any assay of this set; here they are far more common. Unless noted, calls come from the whole dose curve; as a rule, active = well fitted curve in the direction sought with a large enough effect; inconclusive = small, poorly fitted or top-dose-only effect, or another doubt; inactive = no such curve, though single readings can be large; an effect the other way counts as inactive or inconclusive. Unless noted, % is set by controls: 0 for no effect and ±100 for the full control effect; potency is the fitted concentration of half-maximal effect.

`CC(=O)Nc1sc(N)nc1-c1ccccc1` gave RE007 growth inh -6%, AmpC inh no detg -10%, AmpC inh detg inconclusive and AMA1 RON2 block 15%.
For O=C(CCNc1ccccc1)c1cccc([N+](=O)[O-])c1 the results were RE007 growth inh 11µM*, AmpC inh no detg -32%, AmpC inh detg 2% and AMA1 RON2 block -23%.
`CCCc1nn2c(C)c(-c3ccccc3)nc2s1` gave AmpC inh detg 22%.
For Cc1cccc(/C=N/NC(=O)c2ccc(NC(=O)c3ccc(F)cc3)cc2)n1 the results were RE007 growth inh -5%, AmpC inh no detg 18µM*, AmpC inh detg -1% and AMA1 RON2 block 84%.
For Cc1cccc(N2C(=O)CC(Sc3ccccc3C(=O)O)C2=O)c1 (configuration not stated) the results were RE007 growth inh 5.6µM*, AmpC inh no detg -31%, AmpC inh detg -5% and AMA1 RON2 block 0%.
`CCc1nnc(NC(=O)CSc2nnc3ncccn23)s1` gave RE007 growth inh 1%, AmpC inh no detg 0.32µM*, AmpC inh detg 4% and AMA1 RON2 block 16%.
CN1CCN(Cc2c(F)cccc2Cl)CC1 was read as RE007 growth inh -1%, AmpC inh no detg -4%, AmpC inh detg 0% and AMA1 RON2 block 14µM*.
`Cc1cc2nc(-c3ccco3)cc(C(F)(F)F)n2n1` gave RE007 growth inh -10%, AmpC inh no detg 10µM*, AmpC inh detg 15% and AMA1 RON2 block -1%.
`Cc1ccc(CNC(=O)c2cc(S(=O)(=O)N3CCCCC3)cn2C)cc1` gave AmpC inh detg 11%.
For CCN(c1ccccc1)S(=O)(=O)c1ccc(NC(=O)c2cc(=O)c3cc(C)cc(C)c3o2)cc1 the results were AmpC inh detg 16%.
`O=C(COc1ccc(Br)cc1)Nc1ccccc1C(=O)NC1CC1` gave RE007 growth inh 18%, AmpC inh no detg 3.2µM*, AmpC inh detg inconclusive and AMA1 RON2 block 1%.
Oc1ccc(/C=N/Nc2ccnc3cc(Cl)ccc23)c(O)c1O was read as RE007 growth inh -15%, AmpC inh no detg -59%, AmpC inh detg -9% and AMA1 RON2 block 23%.
`CCc1ccccc1-n1c(SCC(=O)NC)nnc1-c1cccnc1` gave RE007 growth inh 2%, AmpC inh no detg 1%, AmpC inh detg 35µM* and AMA1 RON2 block 15%.
Cc1ccc(C2CC(c3ccc(C)cc3)n3nc(N)nc3N2)cc1 (configuration not stated) was read as RE007 growth inh 9%, AmpC inh no detg 45µM*, AmpC inh detg inconclusive and AMA1 RON2 block 9%.
Screening CCOC(=O)c1[nH]c2c(c1Cc1ccccc1)C(=O)CC(c1ccc(Cl)cc1)C2 (configuration not stated) returned AmpC inh detg 0%.
`CCN(C(=O)CSc1nc2ccccc2n1CC(=O)N(C)C1CCCCC1)c1ccccc1` gave AmpC inh detg -4%.
For Cc1ccc(C)c(CSc2nc3ccncc3n2CC(=O)Nc2ccc(N(C)C)cc2)c1 the results were AmpC inh detg 16%.
Screening CCCCc1ccc(NC(=O)Cn2nnc3sc4c(c3c2=O)CCC(C)C4)cc1 (configuration not stated) returned AmpC inh detg 0%.
`CC/C(=N\Nc1ccccc1[N+](=O)[O-])c1ccc(O)cc1` gave RE007 growth inh -7%, AmpC inh no detg -44%, AmpC inh detg -2% and AMA1 RON2 block 16µM*.
Screening C#CCn1c(C2CC(=O)N(c3ccc(OCC)cc3)C2)nc2ccccc21 (configuration not stated) returned AmpC inh detg 11%.
C=CCNc1nnc(SC2CC(=O)N(c3ccc(OCCC)cc3)C2=O)s1 (configuration not stated) was read as RE007 growth inh 11µM*, AmpC inh no detg -16%, AmpC inh detg 2% and AMA1 RON2 block -3%.
Screening COc1cccc(CNC(=O)CSC2=Nc3ccccc3C3=NC(C)C(=O)N23)c1OC (configuration not stated) returned AmpC inh detg 25%.
`COc1cc(C(O)c2nc(-c3cc(F)cc(F)c3)cs2)ccc1F` (configuration not stated) gave RE007 growth inh 4% and AMA1 RON2 block 5%.
COc1ccccc1N1C(=O)CC(Sc2n[nH]c(-c3cccc(C)c3)n2)C1=O (configuration not stated) was read as RE007 growth inh -17%, AmpC inh no detg 16µM*, AmpC inh detg -6% and AMA1 RON2 block 15%.
COc1cc(OC)c(NC(=O)C2CCCN(c3ncnc4c3nc3n4CCCCC3)C2)cc1Cl (configuration not stated) was read as AmpC inh detg -8%.
O=C1CSC(=S)N1N=Cc1c(O)ccc2ccccc12 was read as RE007 growth inh -30% and AMA1 RON2 block 20%.
For O=C(NCc1ccco1)c1cc2ccc(O)cc2oc1=O the results were RE007 growth inh 35µM*, AmpC inh no detg -17%, AmpC inh detg -1% and AMA1 RON2 block -11%.
For COc1ccc(/C=C2\SC(=O)N(CC(=O)NNC(=O)c3ccccc3O)C2=O)cc1 the results were RE007 growth inh 3%, AmpC inh no detg 11µM*, AmpC inh detg -5% and AMA1 RON2 block 12%.
`CC(NS(C)(=O)=O)C(c1cccs1)N1CCN(C)CC1` (configuration not stated) gave RE007 growth inh 0%, AmpC inh no detg -8%, AmpC inh detg -1% and AMA1 RON2 block 13%.
`COc1cccc(NC(=O)C2COc3ccccc3O2)c1` (configuration not stated) gave RE007 growth inh -9%, AmpC inh no detg -1%, AmpC inh detg inconclusive and AMA1 RON2 block 12%.
Screening C=CCN(c1ccccc1OC)S(=O)(=O)c1cccc(C(=O)OCC(=O)c2c[nH]c3ccccc23)c1 returned RE007 growth inh -3%, AmpC inh no detg -29%, AmpC inh detg -14% and AMA1 RON2 block -28%.
CN1CCCN(C(=O)CC2(CC(=O)O)CCCC2)CC1 was read as RE007 growth inh -9%, AmpC inh no detg -40%, AmpC inh detg 28µM* and AMA1 RON2 block 2%.
Screening CCn1c2ccccc2c2cc(NC(=O)COc3ccc(OC)cc3)ccc21 returned RE007 growth inh 11%, AmpC inh no detg -23%, AmpC inh detg -6% and AMA1 RON2 block -1%.
